Data published in the supplement of paper PMC10849652.
The full data set covers some 7,900 targets. This sample favours those with a hit. About 0.6% of all pairs of compound and target were hits. Values without a mark were called inactive.

How the values were obtained:
Assay in all cases: log2 fold change, soluble protein after heating vs DMSO (PISA); higher = thermal stabilisation; K562 cells, 10 uM, 30 min; active = over 0.2 and 3.5 SD of the protein, either way, in both replicates (recomputed)
IRAK-1-4 Inhibitor I = compound: C1COCCN1CCN2C3=CC=CC=C3N=C2NC(=O)C4=CC(=CC=C4)[N+](=O)[O-] [IRAK-1-4 Inhibitor I]
How it was run: (§1)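 K562 cells at 2×10^6 cells/mL were treated with 10 μM compound for 30 min. Aliquots were heated for 3 min across 48°C-58°C, pooled, and extracted in PBS with 0.5% NP-40 at 4°C; soluble protein was the supernatant after 21,000xg for 90 min. Soluble protein was quantified by TMTpro 16plex LC-MS/MS with channel sums equalised, and reported as log2 fold change in thermal stability against DMSO controls, with values from duplicates.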

ibrutinib = compound: C=CC(=O)N1CCC[C@@H](n2nc(-c3ccc(Oc4ccccc4)cc3)c3c(N)ncnc32)C1 [ibrutinib]
How it was run: as §1

[1] = compound: CC(=O)c1cnc2ccc(-c3cc(Cl)c(O)c(Cl)c3)nc2c1N[C@H]1CC[C@H](CN(C)C)CC1
How it was run: as §1

ralimetinib = compound: CC(C)(C)Cn1c(N)nc2ccc(-c3[nH]c(C(C)(C)C)nc3-c3ccc(F)cc3)nc21 [ralimetinib]
How it was run: as §1

[2] = compound: CC(C)C1=C2N=C(C=C(N2N=C1)NCC3=CC=CC=C3)NCCCCCCN
How it was run: as §1

[3] = compound: CC(C)C[C@@H](C=O)NC(=O)[C@H](CC(C)C)NC(=O)[C@H](CC(C)C)NC(=O)OCc1ccccc1
How it was run: as §1

pinometostat = compound: CC(C)N(C[C@H]1O[C@@H](n2cnc3c(N)ncnc32)[C@H](O)[C@@H]1O)[C@H]1C[C@@H](CCc2nc3cc(C(C)(C)C)ccc3[nH]2)C1 [pinometostat]
How it was run: as §1

[4] = compound: CC1=C(C2=C(C=C1)C(=O)C3=CC=CC=C3N2CCCN)C
How it was run: as §1

[5] = compound: CC1=C(C=C(C=C1)NC(=O)C2=CC(=CC=C2)N(C)C)NC(=O)C3=CC=C(C=C3)O
How it was run: as §1

[6] = compound: CC1=CC=C(C=C1)SC2=C3C=C(SC3=CN=C2)C(=O)N
How it was run: as §1

[7] = compound: CC1=NC(=CC=C1)C2=C(N=C(N2)C(C)(C)C)C3=CC4=NC=CN=C4C=C3
How it was run: as §1

vemurafenib = compound: CCCS(=O)(=O)Nc1ccc(F)c(C(=O)c2c[nH]c3ncc(-c4ccc(Cl)cc4)cc23)c1F [vemurafenib]
How it was run: as §1

[8] = compound: CCCS(=O)(=O)Nc1ccc(F)c(C(=O)c2c[nH]c3ncc(Cl)cc23)c1F
How it was run: as §1

givinostat = compound: CCN(CC)Cc1ccc2cc(COC(=O)Nc3ccc(C(=O)NO)cc3)ccc2c1 [givinostat]
How it was run: as §1

barasertib = compound: CCN(CCCOc1ccc2c(Nc3cc(CC(=O)Nc4cccc(F)c4)[nH]n3)ncnc2c1)CCOP(=O)(O)O [barasertib]
How it was run: as §1

[9] = compound: CC(C)(O)CC(=O)NCCn1ccc2ncnc(Nc3ccc(Oc4cccc(C(F)(F)F)c4)c(Cl)c3)c21
How it was run: as §1

[10] = compound: CC1=C(C(CC(=O)N1)C2=CC=C(C=C2)C(F)(F)F)C(=O)NC3=C(C=C4C(=C3)C=NN4)F
How it was run: as §1

[11] = compound: CC1=C(C=C(C=C1)NC(=O)C2=CC(=CC=C2)C(C)(C)C#N)NC3=CC4=C(C=C3)N=CN(C4=O)C
How it was run: as §1

Nexturastat A = compound: CCCCN(Cc1ccc(C(=O)NO)cc1)C(=O)Nc1ccccc1 [Nexturastat A]
How it was run: as §1

[12] = compound: CCCc1cc(C)[nH]c(=O)c1CNC(=O)c1cc(-c2ccnc(N3CCN(C)CC3)c2)cc2c1cnn2C(C)C
How it was run: as §1

UniProt P15976, sequence (P15976 whole entry, looked up): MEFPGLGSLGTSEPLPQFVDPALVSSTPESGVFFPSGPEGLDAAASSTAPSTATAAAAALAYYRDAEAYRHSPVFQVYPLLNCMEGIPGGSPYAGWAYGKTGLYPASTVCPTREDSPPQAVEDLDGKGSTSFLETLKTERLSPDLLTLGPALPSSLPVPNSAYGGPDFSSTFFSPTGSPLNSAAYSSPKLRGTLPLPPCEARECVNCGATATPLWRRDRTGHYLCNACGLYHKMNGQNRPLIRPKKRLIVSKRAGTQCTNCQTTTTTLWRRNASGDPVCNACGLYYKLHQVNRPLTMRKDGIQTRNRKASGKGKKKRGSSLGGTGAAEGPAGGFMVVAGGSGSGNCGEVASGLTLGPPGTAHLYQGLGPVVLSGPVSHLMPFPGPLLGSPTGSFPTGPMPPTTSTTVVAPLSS
UniProt Q9Y3D6, sequence (Q9Y3D6 whole entry, looked up): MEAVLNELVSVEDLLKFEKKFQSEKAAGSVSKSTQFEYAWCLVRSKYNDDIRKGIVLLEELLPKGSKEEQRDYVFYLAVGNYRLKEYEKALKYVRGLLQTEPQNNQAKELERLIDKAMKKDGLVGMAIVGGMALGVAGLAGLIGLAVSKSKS
UniProt Q9H4G4, sequence (Q9H4G4 whole entry, looked up): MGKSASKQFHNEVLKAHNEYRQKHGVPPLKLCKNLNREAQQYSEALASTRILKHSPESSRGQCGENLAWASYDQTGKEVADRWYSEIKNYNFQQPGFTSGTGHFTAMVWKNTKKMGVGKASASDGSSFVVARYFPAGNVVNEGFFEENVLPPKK
UniProt Q03013, sequence (Q03013 whole entry, looked up): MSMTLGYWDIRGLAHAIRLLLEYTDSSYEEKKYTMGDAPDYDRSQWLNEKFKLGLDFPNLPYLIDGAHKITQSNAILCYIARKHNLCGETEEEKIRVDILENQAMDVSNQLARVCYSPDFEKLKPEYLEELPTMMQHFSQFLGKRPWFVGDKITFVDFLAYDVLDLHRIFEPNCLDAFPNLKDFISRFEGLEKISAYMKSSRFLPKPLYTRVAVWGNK
UniProt P62879, sequence (P62879 whole entry, looked up): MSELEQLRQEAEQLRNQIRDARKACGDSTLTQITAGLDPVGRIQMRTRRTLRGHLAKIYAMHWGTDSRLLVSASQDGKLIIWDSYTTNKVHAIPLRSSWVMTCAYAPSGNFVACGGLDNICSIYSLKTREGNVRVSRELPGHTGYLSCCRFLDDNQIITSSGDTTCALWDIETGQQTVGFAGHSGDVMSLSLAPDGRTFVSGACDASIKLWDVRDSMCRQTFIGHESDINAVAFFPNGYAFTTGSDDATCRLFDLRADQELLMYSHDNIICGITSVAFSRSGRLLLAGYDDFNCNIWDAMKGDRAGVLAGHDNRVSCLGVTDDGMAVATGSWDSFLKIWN
UniProt Q9UK99, sequence (Q9UK99 whole entry, looked up): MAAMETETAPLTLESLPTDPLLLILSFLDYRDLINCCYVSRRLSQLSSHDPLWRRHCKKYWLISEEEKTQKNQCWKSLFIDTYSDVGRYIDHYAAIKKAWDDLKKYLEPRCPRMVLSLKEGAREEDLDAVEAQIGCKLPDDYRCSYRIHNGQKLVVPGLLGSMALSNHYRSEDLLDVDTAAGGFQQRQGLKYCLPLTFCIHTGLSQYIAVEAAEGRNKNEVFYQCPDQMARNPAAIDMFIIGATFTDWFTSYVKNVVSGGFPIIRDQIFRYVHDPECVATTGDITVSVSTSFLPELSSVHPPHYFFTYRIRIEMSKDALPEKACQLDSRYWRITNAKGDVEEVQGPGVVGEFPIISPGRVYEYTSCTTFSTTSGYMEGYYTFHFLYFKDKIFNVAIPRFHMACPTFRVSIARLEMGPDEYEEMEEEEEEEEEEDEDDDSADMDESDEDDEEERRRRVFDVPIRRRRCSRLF
UniProt Q8N2G8, sequence (Q8N2G8 whole entry, looked up): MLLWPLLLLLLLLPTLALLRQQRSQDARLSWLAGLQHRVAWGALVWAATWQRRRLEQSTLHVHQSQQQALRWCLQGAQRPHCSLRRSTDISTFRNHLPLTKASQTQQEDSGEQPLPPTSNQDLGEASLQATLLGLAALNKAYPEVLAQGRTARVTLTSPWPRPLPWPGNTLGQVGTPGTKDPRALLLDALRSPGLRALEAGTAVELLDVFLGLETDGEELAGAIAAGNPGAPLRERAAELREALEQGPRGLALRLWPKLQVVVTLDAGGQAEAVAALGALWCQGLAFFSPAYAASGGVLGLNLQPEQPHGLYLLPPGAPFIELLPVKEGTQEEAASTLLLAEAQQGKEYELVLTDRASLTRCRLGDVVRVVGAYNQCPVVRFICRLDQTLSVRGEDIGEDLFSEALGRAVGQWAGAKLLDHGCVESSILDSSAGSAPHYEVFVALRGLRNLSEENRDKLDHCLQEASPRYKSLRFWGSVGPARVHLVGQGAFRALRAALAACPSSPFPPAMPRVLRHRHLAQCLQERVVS
UniProt Q9NZC3, sequence (Q9NZC3 whole entry, looked up): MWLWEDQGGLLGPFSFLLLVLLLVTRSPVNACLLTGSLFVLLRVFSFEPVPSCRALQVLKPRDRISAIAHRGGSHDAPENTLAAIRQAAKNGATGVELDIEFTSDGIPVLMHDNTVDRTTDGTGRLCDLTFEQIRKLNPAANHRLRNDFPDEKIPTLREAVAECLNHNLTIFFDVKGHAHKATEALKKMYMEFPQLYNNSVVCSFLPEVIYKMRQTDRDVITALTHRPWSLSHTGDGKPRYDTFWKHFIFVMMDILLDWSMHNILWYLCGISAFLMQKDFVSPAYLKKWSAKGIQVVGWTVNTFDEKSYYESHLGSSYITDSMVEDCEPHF
UniProt O15117, sequence (O15117 whole entry, looked up): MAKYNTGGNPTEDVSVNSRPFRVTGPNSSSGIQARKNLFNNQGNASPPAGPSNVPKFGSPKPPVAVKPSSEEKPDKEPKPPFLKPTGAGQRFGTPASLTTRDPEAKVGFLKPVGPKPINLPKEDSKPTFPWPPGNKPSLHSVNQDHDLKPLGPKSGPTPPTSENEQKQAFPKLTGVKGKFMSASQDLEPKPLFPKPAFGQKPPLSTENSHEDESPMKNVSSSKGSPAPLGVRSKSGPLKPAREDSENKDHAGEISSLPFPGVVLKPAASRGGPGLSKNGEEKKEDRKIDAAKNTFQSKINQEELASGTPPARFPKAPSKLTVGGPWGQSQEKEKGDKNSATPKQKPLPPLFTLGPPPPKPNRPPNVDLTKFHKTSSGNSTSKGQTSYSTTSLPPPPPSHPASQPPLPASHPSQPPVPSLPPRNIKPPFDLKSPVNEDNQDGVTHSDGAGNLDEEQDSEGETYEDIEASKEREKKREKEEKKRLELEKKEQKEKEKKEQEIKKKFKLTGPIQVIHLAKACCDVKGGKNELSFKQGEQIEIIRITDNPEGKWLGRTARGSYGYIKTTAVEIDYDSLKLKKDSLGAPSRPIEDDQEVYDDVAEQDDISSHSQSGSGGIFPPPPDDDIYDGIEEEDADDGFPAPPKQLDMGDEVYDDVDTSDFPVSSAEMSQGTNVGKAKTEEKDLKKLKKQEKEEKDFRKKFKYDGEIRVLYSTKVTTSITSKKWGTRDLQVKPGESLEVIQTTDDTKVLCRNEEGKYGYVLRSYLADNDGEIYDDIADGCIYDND
UniProt O14893, sequence (O14893 whole entry, looked up): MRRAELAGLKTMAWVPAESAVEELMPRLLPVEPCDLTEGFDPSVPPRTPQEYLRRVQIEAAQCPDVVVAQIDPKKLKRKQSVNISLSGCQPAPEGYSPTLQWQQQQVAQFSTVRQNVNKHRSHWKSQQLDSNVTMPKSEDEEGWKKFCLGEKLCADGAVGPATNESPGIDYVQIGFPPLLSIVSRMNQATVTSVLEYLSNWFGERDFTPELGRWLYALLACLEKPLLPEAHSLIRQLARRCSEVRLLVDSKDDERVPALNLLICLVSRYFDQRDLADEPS
UniProt P11142, sequence (P11142 whole entry, looked up): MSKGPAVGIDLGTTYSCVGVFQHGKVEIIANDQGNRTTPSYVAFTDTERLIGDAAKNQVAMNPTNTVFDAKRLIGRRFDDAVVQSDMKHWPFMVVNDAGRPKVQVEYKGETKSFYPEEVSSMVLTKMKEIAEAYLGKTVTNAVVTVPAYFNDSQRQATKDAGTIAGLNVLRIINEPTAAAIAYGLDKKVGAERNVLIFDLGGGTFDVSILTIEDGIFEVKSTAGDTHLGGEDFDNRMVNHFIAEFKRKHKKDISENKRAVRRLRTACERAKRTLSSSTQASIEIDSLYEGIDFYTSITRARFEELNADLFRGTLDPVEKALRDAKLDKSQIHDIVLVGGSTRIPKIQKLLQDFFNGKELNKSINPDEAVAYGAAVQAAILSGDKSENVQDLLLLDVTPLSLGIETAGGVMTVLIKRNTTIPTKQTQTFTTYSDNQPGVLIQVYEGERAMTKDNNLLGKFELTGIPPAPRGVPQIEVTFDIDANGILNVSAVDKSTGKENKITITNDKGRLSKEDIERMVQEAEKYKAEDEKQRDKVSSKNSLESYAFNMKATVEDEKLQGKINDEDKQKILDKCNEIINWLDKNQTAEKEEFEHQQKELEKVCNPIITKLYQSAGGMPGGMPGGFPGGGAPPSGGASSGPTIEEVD
UniProt O43824, sequence (O43824 whole entry, looked up): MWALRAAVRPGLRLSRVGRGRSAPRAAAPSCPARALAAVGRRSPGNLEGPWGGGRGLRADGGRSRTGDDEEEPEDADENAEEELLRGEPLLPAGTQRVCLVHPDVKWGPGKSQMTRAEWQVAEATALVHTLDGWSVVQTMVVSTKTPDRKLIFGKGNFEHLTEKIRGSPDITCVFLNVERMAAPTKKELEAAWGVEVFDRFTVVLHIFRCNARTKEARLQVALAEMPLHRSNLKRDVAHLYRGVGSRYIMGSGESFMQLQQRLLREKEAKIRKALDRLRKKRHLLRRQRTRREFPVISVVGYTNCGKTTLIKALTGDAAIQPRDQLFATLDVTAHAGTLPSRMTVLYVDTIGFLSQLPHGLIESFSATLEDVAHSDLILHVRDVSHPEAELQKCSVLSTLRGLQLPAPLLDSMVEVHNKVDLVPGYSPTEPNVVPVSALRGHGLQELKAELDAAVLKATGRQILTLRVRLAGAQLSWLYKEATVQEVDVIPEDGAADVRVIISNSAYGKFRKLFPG

Row | Target | log2 fold change (IRAK-1-4 Inhibitor I) | log2 fold change (ibrutinib) | log2 fold change [1] | log2 fold change (ralimetinib) | log2 fold change [2] | log2 fold change [3] | log2 fold change (pinometostat) | log2 fold change [4] | log2 fold change [5] | log2 fold change [6] | log2 fold change [7] | log2 fold change (vemurafenib) | log2 fold change [8] | log2 fold change (givinostat) | log2 fold change (barasertib) | log2 fold change [9] | log2 fold change [10] | log2 fold change [11] | log2 fold change (Nexturastat A) | log2 fold change [12]
1 | GOLGA8R (UniProt I6L899) | 0.003 | 0.04 | -0.106 | 0.247 | 0.227 | 0.177 | 0.035 | 0.201 | -0.037 | 0.041 | -0.205 | 0.06 | -0.086 | 0.223 | 0.048 | – | – | – | – | –
2 | GSTM4 (UniProt Q03013) | 0.091 | -0.028 | -0.083 | -0.035 | 0.029 | -0.008 | -0.05 | 0.115 | 0.128 | -0.041 | 0.015 | 0.126 | -0.058 | 0.001 | -0.164 | -0.103 | -0.036 | 0.106 | -0.117 | -0.105
3 | HDAC7 isoform 5 (UniProt Q8WUI4) | 0.094 | -0.007 | -0.561 (active) | -0.123 | 0.108 | 0.036 | 0.035 | 0.065 | 0.028 | -0.043 | -0.002 | 0 | -0.009 | – | 0 | -0.031 | 0.029 | -0.01 | 0.108 | -0.014
4 | GDE1 (UniProt Q9NZC3) | -0.052 | 0.031 | -0.009 | 0.02 | 0.067 | 0.049 | 0.054 | 0.266 | -0.004 | 0.012 | -0.059 | -0.033 | -0.009 | -0.052 | -0.049 | -0.033 | 0.106 | 0.022 | 0.02 | 0.064
5 | HSPA8 (UniProt P11142) | 0.032 | -0.015 | 0.014 | -0.004 | 0.037 | -0.013 | -0.023 | -0.016 | 0.005 | -0.025 | 0.011 | -0.008 | -0.02 | -0.02 | -0.005 | 0.029 | -0.009 | 0.021 | -0.011 | 0.04
6 | GTPBP6 (UniProt O43824) | -0.043 | -0.081 | 0.028 | 0.039 | 0.204 | 0.024 | 0.062 | 0.013 | 0.014 | – | -0.042 | 0.015 | – | -0.062 | -0.015 | 0.111 | 0.112 | 0.038 | -0.037 | 0.006
7 | FIS1 (UniProt Q9Y3D6) | 0.029 | 0.003 | 0.067 | -0.036 | -0.023 | -0.025 | -0.074 | -0.031 | 0.006 | 0 | 0 | 0.048 | -0.046 | -0.014 | -0.027 | 0.029 | 0.004 | -0.024 | -0.018 | -0.009
8 | FBXO3 (UniProt Q9UK99) | 0.038 | -0.003 | -0.008 | 0.171 | -0.014 | 0.031 | 0 | -0.047 | -0.08 | 0 | -0.018 | -0.089 | -0.025 | 0.049 | -0.043 | 0.021 | 0.014 | -0.042 | -0.043 | -0.057
9 | GATA1 (UniProt P15976) | 0.038 | 0.015 | 0.051 | 0.041 | 0.047 | 0.088 | 0.027 | -0.368 (active) | 0.02 | -0.085 | -0.029 | -0.06 | -0.035 | -0.047 | -0.034 | 0.027 | 0.081 | -0.05 | -0.104 | -0.003
10 | FBXO7 (UniProt Q9Y3I1) | -0.008 | 0.036 | -0.024 | -0.005 | 0.001 | -0.013 | 0.042 | 0.044 | -0.028 | 0.004 | -0.014 | 0.017 | -0.022 | 0.03 | 0.02 | -0.068 | -0.021 | -0.048 | 0.047 | -0.026
11 | GNB2 (UniProt P62879) | -0.021 | 0.003 | -0.013 | 0.016 | 0.022 | -0.025 | 0.016 | 0.076 | 0.018 | -0.053 | -0.018 | 0.044 | 0.036 | -0.019 | -0.042 | 0.013 | -0.034 | 0.11 | -0.023 | 0.012
12 | FYB1 isoform 3 (UniProt O15117) | 0.009 | -0.012 | -0.193 | 0.308 | -0.069 | 0.226 | 0.002 | 0.129 | 0.063 | 0.093 | 0.051 | -0.009 | 0.169 | 0.066 | 0.052 | 0.06 | -0.075 | 0.073 | 0.011 | -0.03
13 | GLIPR2 (UniProt Q9H4G4) | 0.038 | -0.047 | -0.01 | 0.04 | -0.35 (active) | 0.012 | 0.03 | 0.061 | -0.152 | -0.054 | -0.032 | 0.092 | -0.014 | 0.009 | 0 | 0.06 | – | 0.156 | 0.062 | 0.028
14 | GEMIN2 (UniProt O14893) | -0.046 | 0.055 | -0.061 | 0.049 | – | 0.012 | -0.096 | – | 0.033 | 0 | -0.002 | -0.028 | -0.023 | – | 0.078 | -0.307 | 0.044 | -0.073 | 0.243 | 0.029
15 | HOMER1 (UniProt Q86YM7) | 0.104 | 0.009 | -0.043 | 0.004 | 0.034 | -0.088 | -0.225 (active) | 0.093 | -0.059 | -0.009 | 0.125 | -0.021 | 0.071 | 0.007 | 0.036 | 0.03 | 0.038 | -0.049 | -0.138 | 0.085
16 | GHDC (UniProt Q8N2G8) | 0.014 | 0.015 | -0.036 | 0.007 | -0.277 (active) | 0.018 | -0.015 | -0.011 | 0.057 | -0.03 | -0.021 | -0.041 | -0.044 | -0.025 | -0.008 | 0.037 | 0.025 | -0.028 | -0.113 | -0.011
